{
  "source": "PubChem BioAssay AID588493",
  "about": "(Sanford-Burnham Center for Chemical Genomics, 2011)",
  "note": "The campaign covered roughly 360,000 compounds. About 2,100 (0.58%) were called active. Only a selection was taken, and actives are over-represented in it overall. Values without a mark were called inactive.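 How the source made its calls: active means inhibition at 20 µM, scaled to each plate's controls, above about 33% (limit read from the data); inactive means the rest.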",
  "data": [
    {"target": "26S proteasome non-ATPase regulatory subunit 14 (Homo sapiens) (UniProt O00487)", "sequence (O00487 whole entry, looked up)": "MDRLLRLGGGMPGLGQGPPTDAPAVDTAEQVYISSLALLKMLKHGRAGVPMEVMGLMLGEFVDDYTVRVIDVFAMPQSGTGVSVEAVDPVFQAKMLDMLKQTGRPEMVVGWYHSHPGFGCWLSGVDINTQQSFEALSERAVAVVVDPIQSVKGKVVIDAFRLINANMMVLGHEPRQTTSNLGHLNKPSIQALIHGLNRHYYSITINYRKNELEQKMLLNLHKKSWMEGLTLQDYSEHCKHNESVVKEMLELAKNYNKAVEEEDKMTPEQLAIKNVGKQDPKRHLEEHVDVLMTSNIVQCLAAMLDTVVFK", "assay": "inhibition of 26S proteasome subunit Rpn11 – biochemical, fluorescence polarization, uHTS, primary screen (AID 588493)", "details": "human 26S proteasome, Ub4-pepOG fluorescence polarization; at 20 µM; active compounds read high; 20S core pre-blocked with epoxomicin", "values": [
      {"smiles": "O=C(Nc1c[nH]c(=O)[nH]c1=O)OCc1ccccc1", "inhibition": "-11.5%"},
      {"smiles": "COc1ccc(Cl)cc1NC(=O)CCS(=O)(=O)c1ccc(Br)cc1", "inhibition": "80.4% (active)"},
      {"smiles": "CN(C)c1ccc(-n2cccc2/C=N/n2cnnc2)cc1", "inhibition": "1.5%"},
      {"smiles": "O=C1C=C(c2cccc(Cl)c2O)C[C@@H](c2ccc(F)cc2)C1", "inhibition": "-0.6%"},
      {"smiles": "NC(=NC(=O)c1ccccc1)C1=C(O)CCC1=O", "inhibition": "-7.5%"},
      {"smiles": "COc1ccc(CC(N)c2csc(NC(=O)Nc3ccc(C(C)C)cc3)n2)cc1", "note": "(stereo not drawn)", "inhibition": "2.4%"},
      {"smiles": "COc1ccc(-c2ccnc(SCC(=O)N3CCOCC3)n2)cc1", "inhibition": "-4%"},
      {"smiles": "Cc1c(OC(C)C(=O)N[C@@H](Cc2ccccc2)C(=O)O)ccc2c3c(c(=O)oc12)CCCC3", "note": "(stereo partly drawn)", "inhibition": "-4.9%"},
      {"smiles": "CC(C)CC1C(=O)N(Cc2cn(Cc3ccco3)nn2)CCS(=O)(=O)N1Cc1ccc(-c2ccc(Cl)c(Cl)c2)cc1", "note": "(stereo not drawn)", "inhibition": "59.9% (active)"},
      {"smiles": "COc1ccc2cc(C(=O)C3CCCN(C(=O)c4sc(C)nc4C)C3)ccc2c1", "note": "(stereo not drawn)", "inhibition": "5.8%"},
      {"smiles": "Cc1nnc(SC(C)C(=O)c2c[nH]c3ccccc23)n1C1CC1", "note": "(stereo not drawn)", "inhibition": "-0.9%"},
      {"smiles": "O=C(Nc1ccc(N2CCCC2=O)cc1)c1cncc(Br)c1", "inhibition": "-4.8%"},
      {"smiles": "O=C(c1ccc2c(c1)N(Cc1ccc(F)cc1)C(=O)CS2)N1CCOCC1", "inhibition": "1.1%"},
      {"smiles": "CCC(=O)N1CCc2cc(S(=O)(=O)NC(C(=O)N3CCc4ccccc4C3)C(C)C)ccc21", "note": "(stereo not drawn)", "inhibition": "1.1%"},
      {"smiles": "COc1cccc(CN(C)CC(=O)Nc2sc3c(c2C#N)CCC3)c1", "inhibition": "18%"},
      {"smiles": "Cc1cc[n+](-c2[nH]c(=O)sc2/C=N/NC(=O)c2ccccc2[O-])cc1C", "inhibition": "-29.4%"},
      {"smiles": "COc1ccc(Cl)cc1N(CC(=O)N/N=C/c1ccc(OCC(N)=O)cc1)S(C)(=O)=O", "inhibition": "-5.6%"},
      {"smiles": "Cc1cccc(Nc2ccccc2C(=O)NCc2ccco2)c1C", "inhibition": "0.1%"},
      {"smiles": "COc1ccc(CNC(=O)c2nnn(CC(=O)Nc3cc(C)cc(C)c3)c2N)cc1", "inhibition": "58.1% (active)"},
      {"smiles": "CCOC(=O)NN1C(=O)c2ccccc2NC1c1ccccc1O", "note": "(stereo not drawn)", "inhibition": "-5.9%"},
      {"smiles": "CCC/C=C(\\CCC)C(NC(=O)Cc1ccccc1)c1ccc(C(=O)OC)cc1", "note": "(stereo not drawn)", "inhibition": "40.7% (active)"},
      {"smiles": "Cc1cccc(OCc2nnc(SCc3nc4cc(C(F)(F)F)ccc4c(=O)[nH]3)o2)c1", "inhibition": "46.5% (active)"},
      {"smiles": "Cc1csc(=O)n1CCC(=O)OCC(=O)Nc1ccc(N2CCOCC2)cc1", "inhibition": "-1.7%"},
      {"smiles": "O=C(Cc1ccc(F)cc1)N1CCN=C1SCc1cccc([N+](=O)[O-])c1", "inhibition": "3%"},
      {"smiles": "CCCCCCCCc1c(O)nc(-n2[nH]c(C)c(CCO)c2=O)[nH]c1=O", "inhibition": "11.1%"},
      {"smiles": "NC(=O)c1cc(S(=O)(=O)NCCCc2ccco2)cs1", "inhibition": "-4.1%"},
      {"smiles": "CCCCN(CC)C(=O)c1ccccc1Oc1ccccc1", "inhibition": "-5%"},
      {"smiles": "O=[N+]([O-])c1ccc(C(S(=O)(=O)Cc2ccccc2)S(=O)(=O)Cc2ccccc2)cc1", "inhibition": "-4%"},
      {"smiles": "CC1Cc2ccccc2N1S(=O)(=O)c1cccc(C(=O)NCC(c2ccco2)N2CCCC2)c1", "note": "(stereo not drawn)", "inhibition": "5.2%"},
      {"smiles": "Cc1cc(C)c2c(=O)[nH]c(SCC(=O)Nc3ccc(Br)cc3)nc2n1", "inhibition": "2.1%"},
      {"smiles": "Cn1c(C(=O)N2CCC(C(N)=O)CC2)cc2c(=O)n(C)c3ccccc3c21", "inhibition": "-3.7%"},
      {"smiles": "CCn1cc(C(=O)OCC(=O)Nc2cccc(C)c2)c(=O)c2ccc(C)nc21", "inhibition": "-1.5%"},
      {"smiles": "COC(=O)c1ccc(C(=O)OC)c(NC(=S)N2CCN(c3ccc(F)cc3)CC2)c1", "inhibition": "-2.6%"},
      {"smiles": "COc1ccc2c(c1)c(=Cc1ccc(N(C)C)cc1)c1cc(-c3ccccc3)[n+](C)n12", "inhibition": "59.4% (active)"},
      {"smiles": "CCOC(=O)n1c(SCC(=O)N(CC)CC)nc2ccccc21", "inhibition": "4%"},
      {"smiles": "COc1cc(/C=N/NC(=O)c2cccnc2)ccc1OC(=O)c1cccc(Br)c1", "inhibition": "-13.5%"},
      {"smiles": "N#CC(C(=O)c1ccc(S(=O)(=O)N2CCCCCC2)cc1)c1nc2ccccc2[nH]1", "note": "(stereo not drawn)", "inhibition": "13.9%"},
      {"smiles": "Cc1ccc(CCNC(=O)CN2C(=O)CSc3ccc(S(=O)(=O)N4CCOCC4)cc32)cc1", "inhibition": "-1.8%"},
      {"smiles": "COC1=C/C(=C/c2c(N)n3nc(CC(=O)N4CCOCC4)sc3nc2=O)C=CC1=O", "inhibition": "46.9% (active)"},
      {"smiles": "O=C(CNC(=O)c1ccc(Cl)cc1Cl)NCC(=O)Nc1ccccc1N1CCOCC1", "inhibition": "-2.4%"},
      {"smiles": "Cc1ccc(OCC(=O)NCCCNC(=O)c2cccnc2)cc1C", "inhibition": "0.1%"},
      {"smiles": "CCCCc1nnc(NC(=O)CS(=O)(=O)Cc2ccccc2)s1", "inhibition": "5.2%"},
      {"smiles": "CCNC(=O)C1(C)CCCN(Cc2noc(-c3ccccc3OC)n2)C1", "note": "(stereo not drawn)", "inhibition": "2.1%"},
      {"smiles": "O=C(CCS(=O)(=O)c1cccc2nonc12)NCCc1ccccc1Cl", "inhibition": "179% (active)"},
      {"smiles": "CCNCc1cc2cc(C)ccc2[nH]c1=O", "inhibition": "82.8% (active)"},
      {"smiles": "CCN1CCN(c2cc3nc(C)n(Cc4ccccc4)c(=O)c3cc2NC(=O)c2ccccc2F)CC1", "inhibition": "47.3% (active)"},
      {"smiles": "O=C(OCc1cc2ccccc2[nH]c1=O)c1cccnc1", "inhibition": "93.5% (active)"},
      {"smiles": "Cc1ccc(Nc2ccccc2N)cc1", "inhibition": "53% (active)"},
      {"smiles": "CSc1ccc(C#N)cc1NC(=O)c1cccc(Cl)c1", "inhibition": "7.6%"},
      {"smiles": "COc1cc(CO)ccc1OCC(=O)Nc1cccc2ccccc12", "inhibition": "1.6%"},
      {"smiles": "CC(C)NC(=O)NC(=O)COC(=O)c1ccc(NC(=O)CC#N)cc1", "inhibition": "-1.1%"},
      {"smiles": "CCCc1nc(-c2cc3cc(C)ccc3[nH]c2=O)no1", "inhibition": "-0.2%"},
      {"smiles": "Cc1cccc(OCCC(=O)Nc2cc(S(=O)(=O)N3CCCCC3)ccc2N2CCOCC2)c1", "inhibition": "2%"},
      {"smiles": "Cc1ccc(/C=N/NC(=O)C2=NNC(c3ccccc3)(c3ccccc3)C2)c(O)c1", "inhibition": "3.5%"},
      {"smiles": "COc1cccc(CNC(=O)c2nnn(CC(=O)Nc3cc(C)ccc3C)c2N)c1", "inhibition": "-0.5%"},
      {"smiles": "Cc1ccccc1CSCC(=O)NC(=O)NC(C)(C)C", "inhibition": "4.3%"},
      {"smiles": "O=C(O)c1ccc(NN=CC2=C(N3CCOCC3)/C(=C/c3ccccc3)CC2)cc1", "inhibition": "51.4% (active)"},
      {"smiles": "COc1ccc(NC(=O)c2ccco2)cc1NC(=O)c1ccc(C#N)cc1F", "inhibition": "-5.8%"}
    ]}
  ]
}
